Sampled rows, rich in hits. Any-hit rate of the full collection: about 6%.
PK Bst = alters activity of Bacillus stearothermophilus pyruvate kinase; purified pyruvate kinase, luminescence ATP production; ribose 5-phosphate activator present at AC10; Potency, µM; hit rate 1.2% among 51,000; AID 361; in the data active means potency below about 11 µM; inconclusive means mostly about 12 µM to 25 µM;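 the screen sought inhibitors and activators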
ERK AVP inh = blocks ERK signaling stimulated by vasopressin; HEK293-V1b, vasopressin-stimulated pERK AlphaScreen; Potency, µM (top dose mostly 57.5 µM), usual class: inhibitors; hit rate 0.99% among 72,000; further: nearly all actives have a fitted effect of over 55% in size
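qHTS, compounds titrated on V1b-expressing HEK293 cells. Preincubation 30 min at 37C, vasopressin 25 nM for 5 min, lysis 10 min, bead incubation 5 hr at room temperature.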
Luciferase inh = inhibitors of firefly luciferase | P08659 | purified firefly luciferase, luminescence, 8 min | hit rate 2.2% among 72,000 | Potency, µM (titrated, usually from 57.1 µM), hits mostly inhibitors; further: nearly all actives have a fitted effect of over 40% in size
Target sequence (P08659 whole entry, looked up): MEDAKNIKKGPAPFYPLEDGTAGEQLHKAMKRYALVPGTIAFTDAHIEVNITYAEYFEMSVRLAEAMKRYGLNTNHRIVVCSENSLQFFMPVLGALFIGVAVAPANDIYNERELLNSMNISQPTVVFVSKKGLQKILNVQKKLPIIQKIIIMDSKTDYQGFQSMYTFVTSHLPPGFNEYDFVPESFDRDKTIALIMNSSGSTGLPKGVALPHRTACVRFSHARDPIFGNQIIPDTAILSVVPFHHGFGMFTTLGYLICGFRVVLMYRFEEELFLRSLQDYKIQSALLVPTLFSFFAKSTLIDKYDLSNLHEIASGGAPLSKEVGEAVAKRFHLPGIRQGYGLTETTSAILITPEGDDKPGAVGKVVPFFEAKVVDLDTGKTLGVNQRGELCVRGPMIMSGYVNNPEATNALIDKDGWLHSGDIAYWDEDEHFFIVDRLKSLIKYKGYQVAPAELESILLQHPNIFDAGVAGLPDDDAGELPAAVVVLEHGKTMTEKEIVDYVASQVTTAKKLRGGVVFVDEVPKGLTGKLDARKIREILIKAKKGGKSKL
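Here, luciferase activity is measured as luminescence following an 8 min room-temperature reaction at 10 uM ATP, pH 7.2. Every library sample is titrated.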
15-hLO inh = blocks human 15-lipoxygenase activity; P16050; purified 15hLO-1, xylenol orange hydroperoxide absorbance; Potency, µM (top dose mostly 57.1 µM), most hits filed as inhibitors; hit rate 1.4% among 74,000; AID 887; further: nearly all actives have a fitted effect of over 55% in size
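Readout: Fe(III)-xylenol orange absorbance, 573-to-405 nm ratio as reaction progress. Enzyme 40 nM purified human 15hLO-1, substrate 50 uM arachidonic acid, 6 min RT after 15 min compound preincubation; Hepes pH 7.5 buffer with Triton X-100.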
DNA Pol III inh = blocks replication by bacterial DNA polymerase III holoenzyme. reconstituted DNA polymerase III holoenzyme replication, biochemical. Potency, µM (series often up to 57.1 µM). hit rate 0.25% among 71,000
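Reconstituted *E. coli* holoenzyme (0.35 nM Pol III, 1 nM beta, 154 nM SSB, 2 nM primase) was preincubated with compound for 15 min at RT. Synthesis on 1.4 nM ssM13Gori ran 35 min, then was stopped with PicoGreen/EDTA and read as dsDNA fluorescence.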
Tau filament bind = binds recombinant human tau filaments. hit rate 2% among 71,000. AID 596. recombinant tau filaments, thioflavin S fluorescence, 15 h; filaments grown with octadecylsulfate alongside compound. Potency, µM (series often up to 57.1 µM). P10636;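 further: actives lower thioflavin S fluorescence by blocking filaments or displacing dye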
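Thioflavine S fluorescence (ex 450, em 510 nm) reports filaments formed from 1 uM human tau plus 30 uM ODS over 15 h at 37 C (10 mM HEPES pH 7.4, 100 mM NaCl, 5 mM DTT); compounds displacing dye or blocking filaments lower signal.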
Hits are given with their value; [ ] = remark or other dose. Unless noted, the call rests on the fitted dose curve; in most records, active means well fitted curve in the direction sought with a large enough effect; inconclusive means small, poorly fitted or top-dose-only effect, or another doubt; inactive means no such curve, though single readings can be large; an effect the other way counts as inactive or inconclusive.

Results for CCc1nc2scc(-c3ccccc3)c2c(=O)n1N ?
PK Bst: inconclusive; ERK AVP inh: inconclusive; Luciferase inh: inactive; 15-hLO inh: 20µM; DNA Pol III inh: inactive; Tau filament bind: inactive

Results for COc1cccc(C2C(C)CCC3C(=O)N(C)C(C(C)C)C(=O)N32)c1 (configuration not stated) ?
ERK AVP inh: inactive[11.5 µM]; 15-hLO inh: inactive[11.4 µM]

How did CNC(=O)[C@H]1O[C@H](n2cnc3c(NCc4cccc(I)c4)ncnc32)[C@@H](O)[C@@H]1O do in these assays?
ERK AVP inh: inconclusive; Luciferase inh: inactive; 15-hLO inh: inactive; DNA Pol III inh: inactive; Tau filament bind: inactive

What do the screens show for `O=C(O)/C=C\c1cnc[nH]1`?
ERK AVP inh: inactive; Luciferase inh: inactive; 15-hLO inh: inactive; DNA Pol III inh: inactive; Tau filament bind: inactive

What do the screens show for `CCOc1ccc(OCc2cccc(C(=O)N3CCOCC3)c2)cc1`?
PK Bst: 8.48; ERK AVP inh: inactive; Luciferase inh: 5.01µM; 15-hLO inh: inactive; DNA Pol III inh: inactive; Tau filament bind: inactive

Results for Cc1nn(-c2ccccc2)c2c1C(c1ccncc1)C(C#N)=C(N)O2 (configuration not stated) ?
15-hLO inh: inactive

What do the screens show for `CCCC1C(C(=O)OCC)=C(C)NC(C)=C1C(=O)OCC`?
15-hLO inh: inactive

Results for N#CCSc1nc(Nc2ccc3c(c2)OCO3)c2ccccc2n1 ?
ERK AVP inh: 32µM; Luciferase inh: inactive; 15-hLO inh: inconclusive; DNA Pol III inh: inactive; Tau filament bind: inactive

Results for Nc1nc(-c2ccc(Br)cc2)cs1 ?
PK Bst: inactive; ERK AVP inh: inactive; Luciferase inh: 12.6µM; 15-hLO inh: inactive; DNA Pol III inh: inactive; Tau filament bind: inactive

How did NC(=O)c1sc2nc3c(c(-c4ccco4)c2c1N)CCC3 do in these assays?
PK Bst: inconclusive; ERK AVP inh: inactive; Luciferase inh: inactive; 15-hLO inh: inactive; DNA Pol III inh: inactive; Tau filament bind: 16µM

What do the screens show for `Clc1ccc(-c2nnc(-c3ccc(Br)o3)o2)c(Cl)c1`?
ERK AVP inh: inactive; Luciferase inh: inactive; 15-hLO inh: inactive; DNA Pol III inh: inactive; Tau filament bind: inactive

What do the screens show for `CN(C)CCN1C(=O)CC[C@]2(C)C1=CC[C@@H]1[C@@H]2CC[C@]2(C)[C@H]1CC[C@]2(C)O`?
ERK AVP inh: inactive[11.5 µM]; Luciferase inh: inactive[11.4 µM]; 15-hLO inh: inactive[11.4 µM]; DNA Pol III inh: inactive[11.4 µM]; Tau filament bind: inactive[11.4 µM]

What do the screens show for `COC(=O)C1=NOC2(C=C(Br)C(OC)=C(Br)C2=O)C1` (configuration not stated)?
ERK AVP inh: inactive[11.5 µM]; 15-hLO inh: inactive[11.4 µM]

Results for CCOC(=O)c1ccc(N2CSC3=C(C#N)C(c4cccs4)CC(=O)N3C2)cc1 (configuration not stated) ?
ERK AVP inh: inactive; Luciferase inh: inactive; 15-hLO inh: 12.6µM; DNA Pol III inh: inactive; Tau filament bind: inactive

How did N#C/C(=C\c1ccc(O)c(O)c1)C(=O)c1ccc(O)c(O)c1 do in these assays?
ERK AVP inh: inconclusive; Luciferase inh: inactive; 15-hLO inh: 3.98µM; DNA Pol III inh: inconclusive; Tau filament bind: inactive

How did CN1CSC2=C(C#N)C(c3cccc(OCc4ccccc4)c3)CC(=O)N2C1 (configuration not stated) do in these assays?
ERK AVP inh: inactive; Luciferase inh: inactive; 15-hLO inh: 5.01µM; DNA Pol III inh: inactive; Tau filament bind: inactive

Results for CN(C)c1ccc(NC(=O)c2sc(SCC(=O)Nc3nccs3)nc2N)cc1 ?
PK Bst: 10; Luciferase inh: 3.98µM

What do the screens show for `COc1ccc(CNc2ncncc2-c2ccc(N(C)C)cc2)c(OC)c1`?
ERK AVP inh: inconclusive; Luciferase inh: inactive[2.29 µM]; 15-hLO inh: 20µM; DNA Pol III inh: inactive; Tau filament bind: inconclusive

How did CCc1cc(N2CCOCC2)cc2c1[nH]c1ccccc12 do in these assays?
ERK AVP inh: inactive; Luciferase inh: inactive; 15-hLO inh: inactive; DNA Pol III inh: inactive; Tau filament bind: 25µM

How did COc1ccc(CNc2ncnc3ccc(-c4ccc(N(C)C)cc4)cc23)c(OC)c1 do in these assays?
ERK AVP inh: inactive; Luciferase inh: inactive[2.29 µM]; 15-hLO inh: inconclusive; DNA Pol III inh: inactive; Tau filament bind: 2.51µM

How did O=C1[C@H]2[C@H]3[C@H](O)[C@H](O)C/C(=N/OCc4ccccc4)[C@@H]3CC[C@@H]2C(=O)N1C[C@@H]1CCCO1 do in these assays?
ERK AVP inh: inactive[11.5 µM]; Luciferase inh: inactive[11.4 µM]; 15-hLO inh: inactive[11.4 µM]

What do the screens show for `CCCC(C(=O)NCc1ccco1)N(C(=O)CNS(=O)(=O)c1ccc(Cl)cc1)C1CCCC1` (configuration not stated)?
PK Bst: inactive; ERK AVP inh: inactive; Luciferase inh: inactive; 15-hLO inh: 25µM; DNA Pol III inh: inactive; Tau filament bind: inactive

Results for COc1ccc(S(=O)(=O)N2CCN(c3cc(-c4ccccc4)nc4ncnn34)CC2)cc1 ?
PK Bst: inactive; ERK AVP inh: inactive; Luciferase inh: inactive; 15-hLO inh: inactive; DNA Pol III inh: inactive; Tau filament bind: inactive

How did Cc1cc(C(=O)Nc2cnn(Cc3ccc(Cl)cc3Cl)c2)no1 do in these assays?
PK Bst: 9.19; ERK AVP inh: inactive; Luciferase inh: inactive; 15-hLO inh: inactive; DNA Pol III inh: inactive; Tau filament bind: inactive

How did COc1ccccc1CNc1nc(-c2ccc(C(=O)N(C)C)cc2)nc2ccccc12 do in these assays?
ERK AVP inh: inactive; Luciferase inh: inactive[2.29 µM]; 15-hLO inh: inactive; DNA Pol III inh: inactive; Tau filament bind: inactive

What do the screens show for `O=C(O)CCCC(=O)NCCCc1ccccc1`?
ERK AVP inh: inactive; Luciferase inh: inactive; 15-hLO inh: inactive[11.4 µM]; DNA Pol III inh: inactive[11.4 µM]; Tau filament bind: inactive[11.4 µM]

Results for COc1nc(-c2ccc(C)cc2)ccc1-c1noc(-c2ccco2)n1 ?
ERK AVP inh: inactive; Luciferase inh: inactive; 15-hLO inh: inactive; DNA Pol III inh: inactive; Tau filament bind: inactive

How did COCCn1c(=O)c(-c2ccc(Cl)cc2)nc2cnc(OC)nc21 do in these assays?
ERK AVP inh: inactive; Luciferase inh: inactive[11.4 µM]; 15-hLO inh: inactive; DNA Pol III inh: inactive; Tau filament bind: inactive

Results for OC[C@@H]1O[C@H](O)[C@@H](Cl)[C@H](O)[C@@H]1O ?
ERK AVP inh: inactive; Luciferase inh: inactive; 15-hLO inh: inactive; DNA Pol III inh: inactive; Tau filament bind: inactive

What do the screens show for `COc1ccc2c(c1)c(=O)oc1cc(OCC(=O)N3CCCC(C)C3)ccc12` (configuration not stated)?
ERK AVP inh: 32µM; Luciferase inh: inactive; 15-hLO inh: inactive; DNA Pol III inh: inactive; Tau filament bind: inactive

How did CC(C)(C)N=C1NC(=NC(C)(C)C)c2ccccc21 do in these assays?
PK Bst: inactive; ERK AVP inh: inactive; Luciferase inh: inactive; 15-hLO inh: inactive; DNA Pol III inh: inactive; Tau filament bind: 2.5µM

Results for COc1cc(C)cc(OC)c1/C=C\C(=O)O ?
ERK AVP inh: inactive[11.5 µM]; Luciferase inh: inactive[11.4 µM]; 15-hLO inh: inactive[11.4 µM]; DNA Pol III inh: inactive[11.4 µM]; Tau filament bind: inactive[11.4 µM]

What do the screens show for `CCCCn1c(NCc2ccccc2O)nc2ccccc21`?
ERK AVP inh: 25.1µM; Luciferase inh: inactive; 15-hLO inh: inactive; DNA Pol III inh: inactive; Tau filament bind: inactive
